From PubChem BioAssay
GSIS activator – GLuc luminescence reporter in INS-1E cells, primary screen for activators of glucose-dependent secretion of insulin; INS-1E GLuc reporter insulin secretion, 2-3 h; activation, % at 16.6 µM; hit rate 0.61% among 370,000;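 active = lowest replicate activation of at least 40%, so every replicate reaches that level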;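 note: 0% = median of neutral control wells and 100% = median of IBMX positive control wells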
Env fusion inh – inhibitors of HIV-1 Env-driven cell-cell fusion, primary screen, HeLa-JRFL effector, CEM21 target cells, luciferase; inhibition, % at 12.3 µM; hit rate 1.1% among 360,000; AID 651610, 2012;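 active = mean replicate inhibition score of at least 50 and every replicate individually at or above 50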;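 note: 0% = plate neutral controls and 100% = maraviroc near 300 nM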
Wnt act – Wnt/beta-catenin pathway activators, primary screen, cell-based, plate reader, single point | Wnt/beta-catenin reporter cell assay, activator | activation, % at 9.35 µM | hit rate 1.2% among 300,000 | AID 743398, 2014; in the data active = activation above about 30%, passing the limit was not always enough;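 note: 0% = neutral control wells and 100% = positive control wells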
CFTR F508del cor – F508del CFTR correction, initial screen, CFBE line, single point; CFBE cells, YFP halide quenching; stimulated with forskolin plus potentiator P3; % fluorescence drop versus neutral controls; activity (quench increase), % at 7.58 µM; hit rate 0.36% among 350,000; AID 720511, 2013;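 active = mean added fluorescence quench of at least 8% versus neutral control, with both replicates also reaching 8%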;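 note: cells transiently co-express mutant CFTR-F508del with the halide-sensitive YFP; corrector assay measuring rescue of mutant channel to the surface after 24 h compound exposure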
MITF TRPM1 HTS – activators of MITF-driven TRPM1 promoter reporter, primary screen, cell-based, SK-MEL-5, luciferase, single point. activation, % at 12.5 µM. AID 588334, 2011. hit rate 0.75% among 300,000. SK-MEL-5 TRPM1-promoter luciferase, 24 h; % of positive control, neutral wells = 0;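 active = mean activation of at least 80% with every replicate also reaching 80%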;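 note: 0% = neutral control wells and 100% = parthenolide positive control wells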
Numbers without * were called inactive; i = inactive; ? = inconclusive; · = no result given; [ ] = remark or other dose. A selection: hits, their analogues and other compounds. The true share with any hit is near 2.7%.

SMILES	GSIS activator	Env fusion inh	Wnt act	CFTR F508del cor	MITF TRPM1 HTS
Cc1nn(Cc2c(F)c(F)c(F)c(F)c2F)c(C)c1NC(=O)c1cccc(COc2ccc(Cl)cc2)c1	-19	63*	29	·	12
CCNC(=O)Nc1ccc2c(c1)C(=O)N(C)[C@@H]1CC[C@@H](CC(=O)NC3CCCCC3)O[C@@H]1CO2	6	·	·	-1	·
N#C[C@@H]1[C@H](c2ccc(-c3ccccc3F)cc2)[C@@H](CO)N1C(=O)c1ccccn1	1	57*[16.7 µM]	·	0	·
CCc1ccc(NC(=O)C(=O)c2ccccc2NC(C)=O)cc1	·	-35	42*	1	·
S=c1[nH]nc(-c2ccncc2)n1/N=C/c1cn(-c2ccccc2)nc1-c1ccc(Cl)cc1	·	20	48*	-1	·
C[C@@H]1CN([C@H](C)CO)C(=O)c2cc(NS(=O)(=O)c3ccccc3)ccc2O[C@@H](C)CCCCO[C@@H]1CN(C)C	4	-1[16.7 µM]	·	7	·
CO[C@H]1CN(C)C(=O)c2ccc(NS(=O)(=O)c3cn(C)cn3)cc2OC[C@@H](C)N(CCC(F)(F)F)C[C@H]1C	9	·	·	0	·
Cc1ccc(NC(=O)c2cc(C)on2)cc1	19	-67	·	·	97*
Brc1ccc(-n2cnc(-c3ccccc3)c2)cc1	-17	-178	45*	0	45
COc1ccc(CNC(=S)Nc2ccccc2F)cc1	-7	-42	-1	2	-6
C/C=C/c1cnc2c(c1)C(=O)N([C@@H](C)CO)C[C@@H](C)[C@@H](CN(C)C(=O)Nc1ccc(F)cc1)O2	5	8[16.7 µM]	·	0	·
CC(C)C[C@@H](COCc1ccc(C(F)(F)F)cc1)N1CCN(C(=O)c2ccc(C(F)(F)F)cc2)CCC1=O	3	46	-4	9.6*	·
CCOC(=O)c1sc(=NC(=O)c2cccc(OC)c2)n(C)c1C	·	-48	33*	·	?
O=C1Nc2ccccc2N=C(c2ccc3c(c2)OCO3)C1N(C(=O)c1ccc2ccccc2c1)C1CC1 (stereo unspecified)	-8	56*	1	-2	·
Cc1noc(C)c1NC(=O)N(C)C[C@H]1Oc2ccc(NC(=O)Nc3cccc4ccccc34)cc2C(=O)N([C@H](C)CO)C[C@H]1C	-6	10[16.7 µM]	·	1	·
Cc1csc(NC(=O)Nc2cccc(Cl)c2)n1	-13	-162	49*	·	65
COc1ccc(NC(=O)N(C)C[C@H]2Oc3c(NC(=O)c4nc5ccccc5s4)cccc3C(=O)N([C@H](C)CO)C[C@@H]2C)cc1	-12	9[16.7 µM]	·	-5	·
O=C(N/N=C/C(Cl)=C\c1ccccc1)c1ccco1	-6	-145	57*	-2	·
O=C(OCc1ccccc1)c1cccc(-c2nnn(Cc3ccccc3)n2)c1	·	-50	45*	·	23
Cc1cccc(C(=O)NNC(=O)c2ccccc2)c1	5	4	·	·	2
COc1ccc(Cn2c(/C=C/c3ccccc3)nc3ccccc32)cc1	·	-301	84*	·	87*
C/C=C/c1ccc([C@@H]2[C@@H](CO)N(S(C)(=O)=O)C23CN(C(=O)CC)C3)cc1	11	·	·	-2	·
C[C@@H]1CN([C@H](C)CO)S(=O)(=O)c2ccc(-c3ccccc3)cc2O[C@H]1CN(C)Cc1ccccn1	-21	22[16.7 µM]	·	16*	·
Cc1ccc(-c2ccc(=O)[nH]n2)cc1	·	56*	·	·	-17
Cn1nc(-c2ccc(NCCO)c([N+](=O)[O-])c2)c2ccccc2c1=O	19	-1	0	3	-12
SMILES	GSIS activator	Env fusion inh	Wnt act	CFTR F508del cor	MITF TRPM1 HTS
Cc1ccccc1-c1nnc(-c2ccccc2C)o1	·	-198	47*	·	58
COCC#Cc1ccc([C@H]2[C@@H](CO)N3CCCCN(C(=O)Nc4cc(F)ccc4F)C[C@H]23)cc1	-9	·	·	1	·
O=C(CCc1nc2ccccc2c(=O)[nH]1)NNC(=O)c1cccc(Cl)c1	44*	-6	0	0	-8
C[C@H](CO)N1C[C@H](C)[C@H](CN(C)CC2CCCCC2)Oc2c(NS(=O)(=O)c3ccc(Cl)cc3)cccc2C1=O	3	-51[16.7 µM]	·	-2	·
C[C@H](CO)N1C[C@H](C)[C@H](CN(C)S(=O)(=O)c2cccc(F)c2)Oc2ncc(C#CC3CCCCC3)cc2C1=O	-9	·	·	1	·
O=C(Nc1ccccc1)N1CCCCN2[C@@H](CO)[C@@H](c3ccc(C#Cc4ccccc4)cc3)[C@@H]2C1	-8	·	·	-6	·
CCN1C(=O)/C(=C/C=C2/Sc3ccccc3N2CCO)SC1=S	-10	-5	32*	1	-13
CC=Cc1ccc2n(c1=O)C[C@H]1[C@H](CO)[C@@H](C(=O)NCc3ccccc3)N(CCC(F)(F)F)[C@@H]21 (mixture of isomers)	2	·	·	-1	·
C=CCN1c2ccccc2[C@]23C[C@@H](C(=O)OC)N(C(=O)c4cccs4)C2=NC(C(=O)OC)=C(C(=O)OC)[C@H]13	·	-11	-2	8.0*	7
Cc1cc(N2CCC(C(=O)N3CCN(c4cccc(C)c4C)CC3)CC2)n2ncnc2n1	-3	67*	·	·	-15
COc1ccccc1C(=O)N/N=C(\C)CC(=O)Nc1ccc2c(c1)OCCO2	41*	-4	1	2	-16
COc1cccc(-c2ccc([C@H]3[C@@H](CO)N4C(=O)CN(C(=O)CN5CCOCC5)C[C@@H]34)cc2)c1	11	·	·	-2	·
COc1ccc(C(=O)CSc2nnc(-c3cccs3)n2-c2ccccc2)cc1	46*	·	·	·	-8
CCn1c(O)c(N=Nc2ccc3ccccc3n2)c2ccccc21	3	-124	-1	1	116*
C[C@@H]1CN([C@H](C)CO)C(=O)c2cc(NS(C)(=O)=O)ccc2O[C@@H]1CN(C)Cc1ccccc1	14	-19[16.7 µM]	·	1	·
c1ccc2c(c1)-c1nc3ccccc3cc1C2N1CCCCC1 (stereo unspecified)	14	·	23	-1	·
O=C(C[C@H]1CC[C@@H]2[C@H](COC[C@H](O)CN2C(=O)c2ccccc2)O1)Nc1ccccc1	-1	·	·	4	·
CO[C@H]1CN(C)C(=O)c2ccc(NC(=O)NC(C)C)cc2OC[C@@H](C)N(CCC(F)(F)F)C[C@H]1C	-5	-17[16.7 µM]	·	2	·
CC(=O)N1CCN(C2=Nc3cccc4cccc2c34)CC1	·	-36	11	·	20
Cc1cccc(C(=O)N=c2sccn2C)c1[N+](=O)[O-]	16	-31	6	-3	100*
COc1ccc(-c2nnn(Cc3ccccc3F)n2)cc1	-7	·	·	·	108*
COc1ccc(-n2nc(C(=O)NCC(=O)N3CCN(c4ccccc4)CC3)c3ccccc3c2=O)c(OC)c1	-11	-70	5	2	97*
O=C(C1CCC1)N1CC2(C1)[C@H](c1ccccc1)[C@H](CO)N2CC1CCCC1	-7	·	·	-4	·
Cc1nn(-c2ccccc2)c(N)c1N=Nc1cccnc1	-10	-25	11	1	97*
O=C1NCCN/C1=C\C(=O)c1ccc(Br)cc1	8	-41	63*	0	·
CC(=O)Nc1nc2ccccc2[nH]1	-5	-1	0	0	-5
